Pf growth 48h – inhibits P. falciparum growth in the first generation, 48 h; actives 5.9% (n = 310,000); P. falciparum luciferase growth in erythrocytes, 48 h; Potency, µM (series often up to 28.7 µM), without a hit: top-dose activity change, negative = inhibition, hits mostly inhibitors; also: % is scaled to controls: 0 for no effect and ±100 for the full control effect
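Read-out is firefly luciferase luminescence from an integrated reporter in P. falciparum, so falling signal marks reduced parasite growth. Infected erythrocytes were at 2% hematocrit and 0.1% parasitemia (final) in Albumax-supplemented RPMI 1640.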
HCV inhibitor – HCV inhibition. Huh7.5.1 HCVcc-Cre infection, luciferase reporter, 44 h. Potency, µM (highest dose often 41.8 µM), without a hit: at the top dose activity change, negative = inhibition, hits mostly inhibitors. actives 3.4% (n = 340,000); also: % is scaled to controls: 0 for no effect and ±100 for the full control effect
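1,000 cells/well; 4 h culture; + compound; + HCVcc-Cre (~0.5 moi); 44 h; luciferase substrate, RT 15 min; read 15 sec.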
NS1 inh – influenza NS1 inhibition. Potency, µM (highest dose often 46.1 µM), for the others: top-dose activity, positive = more growth. actives 0.4% (n = 270,000). AID 2326; calls by dose curve; also: actives are rising curves; nearly all actives have a fitted effect of over 50% in size
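Recovery from NS1-induced slow growth read by OD600 in budding yeast switched to galactose assay medium (pH 6.0, -URA) at 1:100 dilution. Compound 23 nl per well; the matching strain lacking NS1 serves as control.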
SARS PLP yeast – inhibitors of SARS-CoV papain-like protease in yeast; actives 0.19% (n = 330,000); S. cerevisiae expressing SARS-CoV PLpro, growth rescue; Potency, µM (titrated, usually from 32.9 µM), inactives show at the highest dose activity, positive = growth rescue, actives largely listed as activators; AID 485353; calls by dose curve; also: 0% is about no effect; nearly all actives have a fitted effect of over 55% in size
Pf growth 96h – inhibits malaria parasite growth, 96 h | P. falciparum luciferase reporter growth, 96 h | Potency, µM (top dose mostly 28.7 µM), for inactives: at the top dose activity change, negative = inhibition, actives largely listed as inhibitors | actives 6.9% (n = 320,000) | AID 504834; also: % is scaled to controls: 0 for no effect and ±100 for the full control effect
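Erythrocytes infected with luciferase-expressing P. falciparum were dispensed at 2% hematocrit and 0.05% parasitemia (final), then incubated with compounds 96 hours at 37 C in 5% CO2. Luminescence after detection reagent addition reported growth.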
AMA1 RON2 block – AMA1-RON2 (P. falciparum) interaction inhibition; AlphaScreen AMA1-biotinylated RON2 peptide binding; Potency, µM (top dose mostly 58.2 µM), for inactives: at the highest dose activity change, negative = inhibition, most hits filed as inhibitors; actives 0.2% (n = 360,000); AID 720542;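 also: 0% = vehicle wells and -100% = peptide control; nearly all actives have a fitted effect of over 45% in size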
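AMA1 (3D7) with his tag at 25 nM final met compounds first, then biotinylated RON2 peptide at 25 nM; detection used donor plus acceptor beads, 10 µg/mL apiece, read by AlphaScreen after 30 min at room temperature.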
An asterisk follows results filed as active; ? = inconclusive; / = not tested or not shown; [ ] = remark or other dose. This is a sample that favours compounds with a hit; in the whole collection about 12% have one here. Unless noted, calls follow the shape of the dose curve; as a rule, active = well fitted curve in the direction sought with a large enough effect; inconclusive = small, poorly fitted or top-dose-only effect, or another doubt; inactive = no such curve, though single readings can be large; an effect the other way counts as inactive or inconclusive. Potency is read from the fitted curve at half-maximal effect.

SMILES	Pf growth 48h	HCV inhibitor	NS1 inh	SARS PLP yeast	Pf growth 96h	AMA1 RON2 block
O=C(CSc1nncs1)Nc1nccs1	0.4%	0.4%	/	0.6%	15.1%	-11.0%
Cc1ccc(CNCc2cc3c(C(C)(C)C)nn(-c4ccccc4)c3[nH]c2=O)cc1	0.37µM*	10µM*	-32.0%	-13.9%	/	10.6%
O=C1c2cccnc2C(Nc2ccc(Br)cc2Br)N1Cc1cccs1 (stereo unspecified)	?	/	/	-0.1%	6.57µM*	/
CC1CCN(C(=O)c2ccc(NC(=O)C3CCCO3)cc2)CC1 (stereo unspecified)	12.5%	-2.4%	-8.3%	0.0%	14.7µM*	0.0%
CCCCCCSc1cccc(-c2nc3ccc(Cl)cn3c2NCc2ccccc2)c1	7.38µM*	?	/	0.0%	?	18.7%
CCc1cc(=O)oc2c(C)c(O)c(CN3CCCCC3)cc12	?	8.1%	12.4%	-2.4%	/	16.3%
Cc1cc(C)c(NC(=O)C2CCCN2CCO)c(C)c1 (stereo unspecified)	6.8%	11.1%	2.8%	-0.5%	/	16.2%
CC1(CCc2ccccc2)NC(=O)N(CC(=O)Nc2ccccc2C#N)C1=O (stereo unspecified)	-1.5%	?	/	-0.1%	12.0%	4.0%
O=C(CCSc1nc(-c2ccco2)cc(C(F)(F)F)n1)NCC1CCCO1 (stereo unspecified)	?	10µM*	-1.3%	26.3%	?	3.6%
COCc1ccc(C(=O)N(C)C2CCCN(Cc3ccccc3F)C2)o1 (stereo unspecified)	?	-29.7%	-13.0%	0.6%	2.94µM*	-3.1%
Cc1ccc(S(=O)(=O)N(C)C)cc1NC(=O)CSc1nc2ccccc2c(=O)n1CC1CCCO1 (stereo unspecified)	?	?	5.8%	-9.7%	?	8.5%
O=C(NC1CCCC1)C(c1ccc(F)cc1)N(Cc1ccc(F)cc1)C(=O)CCl (stereo unspecified)	0.0%	?	7.3%	-19.6%	-13.2%	12.1%
CCCN1CCC(NC(=S)Nc2ccc(C(=O)OCC)cc2)CC1	11.7µM*	?	-3.8%	-6.9%	-12.1%	15.6%
CN(CC(=O)Nc1ccc(Cl)cc1)C(=O)c1cccc(S(=O)(=O)NCc2ccccc2)c1	2.1%	-28.7%	20.3%	0.5%	1.5%	-14.2%
COC(=O)C1=C(N)Oc2cc(C)n(CCc3ccccc3)c(=O)c2C1c1cccnc1 (stereo unspecified)	10.4µM*	?	-49.6%	0.2%	?	-15.4%
Cc1ccccc1-n1c(SCC(=O)N/N=C/c2sccc2C)nc2ccccc2c1=O	?	32.2%	13.0%	6.9%	?	-0.9%
CCOc1ccc(/C=N/N2CCN(Cc3ccccc3)CC2)cc1	23.8%	-24.9%	-18.4%	-6.9%	0.738µM*	?
Cc1ccc(C2=NN3C(=O)c4ccccc4C3C2)cc1 (stereo unspecified)	?	-11.7%	-3.7%	-0.1%	8.28µM*	-11.1%
Cc1c2cnn(CC(=O)NCCCN3CC(C)CC(C)C3)c(=O)c2c(C)n1Cc1ccccc1Cl (stereo unspecified)	6.57µM*	-18.7%	-4.8%	3.1%	5.8%	0.0%
Cn1c(=O)cc(SCC(=O)NCCC2=CCCCC2)c2ccc(Cl)cc21	-7.3%	7.9%	0.3%	20.9%	14.7µM*	-0.5%
COc1ccc(C(=O)Nc2ccc(S(=O)(=O)N3CCCCC3C)cc2)c(OC)c1OC (stereo unspecified)	?	11.2µM*	-47.2%	2.6%	23.9%	-10.9%
O=C(CSCc1ccccc1)Nc1cc([N+](=O)[O-])ccc1F	-16.2%	-1.9%	/	0.4%	5.22µM*	3.3%
O=[N+]([O-])c1cccc(-c2nc(-c3cccs3)c(-c3cccs3)[nH]2)c1	?	12.6µM*	3.7%	-10.3%	?	-1.7%
O=C(Nc1nnc(SCc2ccccn2)s1)C1CC(=O)N(c2ccc(F)cc2)C1 (stereo unspecified)	-5.2%	14.6%	21.6%	-2.0%	?	22.9%
CCOCCOC(=O)c1[nH]c2c(c1C)C(=O)CC(c1ccc(N(C)C)cc1)C2 (stereo unspecified)	?	?	-11.7%	-2.8%	10.5%	?
SMILES	Pf growth 48h	HCV inhibitor	NS1 inh	SARS PLP yeast	Pf growth 96h	AMA1 RON2 block
Cc1cc(=O)[nH]c(N2CCN(Cc3ccccc3)CC2)n1	-16.2%	-2.0%	9.7%	0.0%	237.3%	-5.8%
Cc1ccc(C(=O)N/N=C\c2ccc[nH]2)cn1	/	8.91µM*	-7.0%	1.7%	19.1%	-30.5%
CCC(C)[C@H](NC(=O)c1cc2cc(Cl)ccc2n1C)C(=O)N1CCC(C(=O)O)CC1 (stereo partly specified)	3.6%	1.9%	2.2%	0.9%	21.8%	-4.5%
CC(C)S(=O)(=O)N1CCCC(C(=O)c2cccc(Cl)c2)C1 (stereo unspecified)	-4.0%	-22.7%	-3.3%	-1.8%	?	-8.7%
CCOCCn1c(=O)c2c(nc3n2CCCN3Cc2ccccc2)n(C)c1=O	-22.4%	-17.1%	0.0%	-2.1%	?	-5.3%
CCOc1ccccc1NC(=O)c1ccc2c(c1)C(=O)N(CC1CCCO1)C2=O (stereo unspecified)	42.3%	-0.3%	-17.2%	4.7%	14.7µM*	1.3%
Cc1cc(=O)n(Nc2ccccc2)c(O)c1C#N	/	/	/	/	/	11.2%
CC(C)Cn1c(SCC(=O)NC(=O)NC2CCCC2)nc2ccccc21	?	11.2µM*	-36.2%	2.5%	-4.6%	6.5%
CC(C)COc1ccc(CNC(=S)Nc2ccccc2)cc1Cl	-11.9%[0.00184 µM]	10µM*	-2.4%	-3.0%	?	77.9%
CC(=O)N1CCc2cc(S(=O)(=O)NCC(=O)NCc3ccc(F)cc3)ccc21	?	3.6%	-7.7%	-2.6%	-13.3%	-1.6%
CCCn1c(NC(=O)C2CCN(C(=O)c3ccccc3C)CC2)nc2ccccc21	11.7µM*	?	/	-0.8%	?	68.2%
CCOc1ccc(S(=O)(=O)N2CCOCC2)cc1NC(=O)CN1C(=O)NC(C)(c2ccccc2)C1=O (stereo unspecified)	?	8.2%	/	2.3%	?	-13.4%
CCCn1c(N2CCC(Cc3ccccc3)CC2)nc2c1c(=O)[nH]c(=O)n2C	?	?	-124.8%	-5.6%	-16.6%	-10.9%
N#CC(=Cc1ccc(O)cc1)C(N)=C(C#N)C#N	0.1%	-1.9%	/	/	2.7%	1.5%
Cc1ccc(Cn2c(=N)c(C(=O)NC3CCCCC3)cc3c(=O)n4ccccc4nc32)cc1	4.15µM*	3.2%	6.8%	-2.5%	2.94µM*	-0.8%
CCN1C(=O)[C@H]2[C@@H](c3ccc(C(F)(F)F)cc3)N[C@]3(CCCN(Cc4ccc(Cl)cc4)C3=O)[C@H]2C1=O	/	/	/	/	/	-8.2%
COCCNC(=O)CN1C(=O)/C(=C/c2ccccc2)Oc2ccc(C(C)(C)C)cc21	?	-27.6%	12.3%	-1.1%	38.8%	12.3%
O=C(CCCN1CCN(c2ccccc2)CC1)c1ccc(F)cc1	/	/	/	/	/	0.0%

Source: PubChem BioAssay
